Bioassay records (PubChem BioAssay)
The list is not random: actives were taken first. Their share in the collection is about 2%.
PrP 5UTR inh = inhibition of PrP 5' UTR reporter expression; cell-based PrP 5' UTR mRNA reporter, plate reader; inhibition, % (concentration not given with the values); 340,000 tested, 0.35% active; in the data active = inhibition above about 52%
CCHF vOTU inh-1 = CCHFV vOTU protease inhibitors, primary screen, biochemical, Pep-AMC substrate, fluorescence; AID 651958, 2012; inhibition, % at 11.5 µM; 370,000 tested, 0.55% active; Crimean-Congo hemorrhagic fever virus L polyprotein viral ovarian tumor (vOTU) protease …
PfHsp40 rescue = rescue of yeast from PfHsp40 toxicity, primary screen, S. cerevisiae, ATP luminescence; S. cerevisiae expressing PfHsp40, growth rescue; growth rescue, % at 12.5 µM; 340,000 tested, 0.68% active; in the data active = growth rescue above about 28%, passing the limit was not always enough;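 note: yeast W303a lacking pdr1 and pdr3 grown in galactose medium; growth measured after three days at 30 °C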
PrPC surface inh = inhibitors of human cell surface prion protein PrPC, primary screen, cell-based, TR-FRET | inhibition, % at 13.8 µM | TR-FRET read-out | 370,000 tested, 0.43% active | Major prion protein (Homo sapiens), P04156; in the data active = inhibition above about 24%
Y pestis TopoI = Yersinia pestis topoisomerase I inhibitors, primary screen, biochemical, cleavage product accumulation, plate reader, single point | DNA topoisomerase I (Yersinia pestis CO92) | Y. pestis Topo-I cleavage product accumulation | activity, % at 10 µM | 360,000 tested, 0.064% active; in the data active = activity above about 50%, passing the limit was not always enough
BJeLR lethal = MLPCN primary cell-based screen for lethality selective to Ras in HRASV12 cells. inhibition, % (test concentration not listed). BJeLR (HRASV12) viability, CellTiter-Glo ATP luminescence, 48 h. AID 1554, 2009. 300,000 tested, 0.17% active; in the data active = inhibition above about 50%
PrP 5UTR single = prion 5' UTR mRNA inhibition, cherry-pick retest | inhibition, % at 2.5 µM | shares compounds with PrP 5UTR inh | cell-based prion protein 5' UTR reporter, plate reader | 1,100 tested, 48% active; in the data active = inhibition above about 54%
CCHF vOTU inh-2 = CCHFV vOTU protease inhibitors, confirmation, biochemical, Pep-AMC substrate, fluorescence. shares compounds with CCHF vOTU inh-1. Recombinant CCHFV vOTU. inhibition, % at 11.5 µM. AID 686976, 2013. 1,900 tested, 17% active
PrPC TRFRET cf = confirmation of inhibitors of cell surface human prion protein, confirmation, cell-based, TR-FRET; inhibition, % at 13.8 µM; 1,500 tested, 65% active; shares compounds with PrPC surface inh; cell surface PrPC level; in the data active = inhibition above about 25%
LD9 cytotox = cytotoxicity in LD9 cells, cytotoxicity control for cell surface PrPc inhibitor project, cell-based, luminescence, high throughput | inhibition, % at 13.8 µM | shares compounds with PrPC surface inh | luminescence viability | 1,500 tested, 29% active; in the data active = inhibition above about 9.5%
Each line names hits and unclear results; the compound was inactive in the other large screens (follow-up assays come after a bar, where shown). Cut-off read from the data, not from the text of the source, unless noted: active = inhibition above about 30%; inactive = the rest.

CC(=O)O[C@H]1C(=O)[C@]2(C)[C@H]([C@H](OC(=O)c3ccccc3)[C@]3(O)C[C@H](OC(=O)[C@H](O)[C@@H](NC(=O)c4ccccc4)c4ccccc4)C(C)=C1C3(C)C)[C@]1(OC(C)=O)CO[C@@H]1C[C@@H]2O	PrP 5UTR inh 53, PrPC surface inh 28 | PrP 5UTR single 89 | PrPC TRFRET cf 25 | LD9 cytotox inactive
COc1ccc(Cl)cc1NC(=O)COC(=O)/C=C/c1c(C)nn(C2CCS(=O)(=O)C2)c1Cl (stereo not given)	none
N#Cc1cn(C2OC(CO)C(O)C2O)c2ncnc(N)c12 (stereo not given)	PrP 5UTR inh 58, PrPC surface inh 26 (no result: BJeLR lethal) | PrP 5UTR single 75 | PrPC TRFRET cf 30 | LD9 cytotox 40
COc1ccc(S[C@]2(C(=O)N(C)C)CC(=O)N(c3ccc(C#N)cc3)[C@@H]2c2ccc(OC)cc2)cc1	none (no result: PrP 5UTR inh, PfHsp40 rescue, Y pestis TopoI, BJeLR lethal)
CN(C)C(CNC(=O)c1ccc(NS(=O)(=O)c2ccc3[nH]c(=O)[nH]c3c2)cc1)c1ccccc1 (stereo not given)	CCHF vOTU inh-1 31.4 | CCHF vOTU inh-2 inactive
C[C@H]1[C@H](NC(=O)c2cccc(C(F)(F)F)c2)CC[C@@]23CCCN2C(=O)CCC[C@@H]13	none (no result: PrP 5UTR inh, CCHF vOTU inh-1, PfHsp40 rescue, Y pestis TopoI, BJeLR lethal)
NC(=O)c1cn(C2OC(CO)C(O)C2O)c2ncnc(N)c12 (stereo not given)	PrP 5UTR inh 88, PrPC surface inh 56, BJeLR lethal 91 | PrP 5UTR single 97 | PrPC TRFRET cf 58 | LD9 cytotox 40
CN[C@H]1C[C@H]2c3[nH]c4c(-c5ccccc5)cccc4c3CCN2C[C@H]1[C@H](C)O	none (no result: PrP 5UTR inh, PfHsp40 rescue, Y pestis TopoI, BJeLR lethal)
CC(C)CCCCCCNC(=S)Nc1ccc(S(=O)(=O)N2CCOCC2)cc1	CCHF vOTU inh-1 31.0 | CCHF vOTU inh-2 inactive
Cc1cccc(COCC(Cc2ccccc2)N2CCN(C(=O)c3ccc(Cl)c(Cl)c3)CCC2=O)c1 (stereo not given)	none
CC(=O)c1ccccc1NC(=O)COC(=O)c1ccccc1NC(=O)c1ccccc1	none (no result: BJeLR lethal)
CC1CCC/C=C/C2CC(O)CC2C(O)/C=C/C(=O)O1 (stereo not given)	PrP 5UTR inh 83, PrPC surface inh 89 | PrP 5UTR single 88 | PrPC TRFRET cf 95 | LD9 cytotox inactive
CC1=CC2OC3CC4OC(=O)C=CC=CC(C(C)O)OCC(O)C5(C)OC5C(=O)OCC2(CC1O)C4(C)C31CO1 (stereo not given)	PrP 5UTR inh 94, PrPC surface inh 89 (no result: PfHsp40 rescue, BJeLR lethal) | PrP 5UTR single 93 | PrPC TRFRET cf 96 | LD9 cytotox 60
CC1=CC2OC3CC4OC(=O)C=CC=CC(=O)OCCC(C)C(O)C(=O)OCC2(CC1)C4(C)C31CO1 (stereo not given)	PrP 5UTR inh 94, PrPC surface inh 82 (no result: PfHsp40 rescue, BJeLR lethal) | PrP 5UTR single 93 | PrPC TRFRET cf 94 | LD9 cytotox 69
CCC1CN2CCc3cc(OC)c(OC)cc3C2CC1CC1NCCc2c1[nH]c1ccc(O)cc21 (stereo not given)	PrP 5UTR inh 82, PrPC surface inh 87 (no result: BJeLR lethal) | PrP 5UTR single 87 | PrPC TRFRET cf 100 | LD9 cytotox 43
CC1CC(C)(O)CC(C(O)CC2CC(=O)NC(=O)C2)C1=O (stereo not given)	PrP 5UTR inh 64, PrPC surface inh 83 (no result: BJeLR lethal) | PrP 5UTR single 61 | PrPC TRFRET cf 97 | LD9 cytotox 36
CC(O)C1C=CC=CC(=O)OC2CC3OC4C5OC5(C)C(O)CC4(COC(=O)C(O)C(C)CCO1)C2(C)C31CO1 (stereo not given)	PrP 5UTR inh 70, PrPC surface inh 92 (no result: PfHsp40 rescue, BJeLR lethal) | PrP 5UTR single 83 | PrPC TRFRET cf 99 | LD9 cytotox 40
CC1CCOC(=O)C=CC=CC(=O)OC2CC3OC4C5OC5(C)C(O)CC4(COC(=O)C1O)C2(C)C31CO1 (stereo not given)	PrP 5UTR inh 82, PrPC surface inh 84 (no result: PfHsp40 rescue, BJeLR lethal) | PrP 5UTR single 92 | PrPC TRFRET cf 101 | LD9 cytotox 46
Cc1ccc(C)c(N2CCN(C(=O)CCc3nc(-c4ccccc4C)no3)CC2)c1	CCHF vOTU inh-1 35.6 (no result: BJeLR lethal) | CCHF vOTU inh-2 inactive
Nc1ccc(O)c2c1C(=O)c1ccccc1C2=O	none
CC(C)(C)c1ccc(-c2cn(C[C@H](Cc3ccccc3)n3c(=O)c4ccccc4n3Cc3ccno3)nn2)cc1	none (no result: PrP 5UTR inh, PfHsp40 rescue, Y pestis TopoI, BJeLR lethal)
Nc1nc(-c2ccco2)c(-c2ccco2)s1	none
C=CCn1c(SCC(=O)O)nnc1-c1ccco1	none (no result: PrP 5UTR inh, PfHsp40 rescue, Y pestis TopoI, BJeLR lethal)
CC(C)(C)c1ccc(S(=O)(=O)N2CCCC(C(=O)N3CCN(Cc4ccccc4)CC3)C2)cc1 (stereo not given)	none (no result: PrP 5UTR inh, PfHsp40 rescue, Y pestis TopoI, BJeLR lethal)
O=C(CSc1ncnc2ccccc12)Nc1cccc(S(=O)(=O)N2CCCC2)c1	PrP 5UTR inh 85, PrPC surface inh 70 | PrP 5UTR single inactive | PrPC TRFRET cf 73 | LD9 cytotox inactive
CCCCOCCCNC(=O)C[C@@H]1C(=O)N(CCc2ccc(Cl)cc2)C2=CCCC[C@]21C(=O)OCC	none (no result: PrP 5UTR inh, PfHsp40 rescue, Y pestis TopoI, BJeLR lethal)
Cc1cc(NC(=O)CSCC(=O)N2CCN(c3cccc(C(F)(F)F)c3)CC2)no1	none (no result: PfHsp40 rescue)
COC(=O)[C@]12C[C@H](CC(=O)N3CCCCC3)C(=O)N(CCC3=CCCCC3)C1=C[C@H](COCc1ccccc1)O[C@@H]2C	none (no result: PrP 5UTR inh, PfHsp40 rescue, Y pestis TopoI, BJeLR lethal)
O=C(C1=C(O)C(=O)N(CCN2CCOCC2)C1c1ccc(F)cc1)c1cccs1 (stereo not given)	none
OCC1OC(n2ccc3c(NO)ncnc32)C(O)C1O (stereo not given)	PrP 5UTR inh 89, PrPC surface inh 53 (no result: BJeLR lethal) | PrP 5UTR single 85 | PrPC TRFRET cf 44 | LD9 cytotox 92
CC(C)(O)/C=C/C(=O)C(C)(O)C1C(O)CC2(C)C3CC=C4C(C=C(O)C(=O)C4(C)C)C3(C)C(=O)CC12C (stereo not given)	PrP 5UTR inh 70, PrPC surface inh 34 (no result: BJeLR lethal) | PrP 5UTR single 90 | PrPC TRFRET cf 33 | LD9 cytotox 13
